Data reported in ChEMBL document CHEMBL3988442, “University of Dundee, Small-Polar-MMV Screening Library” (2021).
The campaign covered roughly 48,000 compounds. About 13,000 (27%) showed an effect of 50% or more. The list shows a part of the results.

Test system: Wolbachia pipientis
Experiment: Anti-Wolbachia Cell-Based Screen
Format: functional
Set-up: scale not given: in the data most compounds retested in dose-response had high values
Conditions: 5 µM

SMILES | Percent Effect [%]
CNC(=O)[C@@H]1C[C@@H](N)CN1C(=O)CCSCc1ccc(F)cc1 | -13.45
CNc1ccc(CC2CCCN(C(=O)c3cnc(C)nc3)C2)nn1 (centres undefined) | 2.499
Cc1ccc(CNC2CCN(CCc3ccncc3)CC2)cc1C | 2.941
O=C(O)c1nnn(Cc2cccc(C(F)(F)F)c2)c1-c1cccnc1 | 14.53
C[S+]([O-])CCNC(=O)Nc1cc(F)ccc1-n1cccn1 (centres undefined) | -7.044
COc1ccc(CN2CCC=C(C(C)NC(C)=O)C2)cc1 (centres undefined) | -15.58
CC(C)COCC(NC(=O)c1ccccn1)c1ccco1 (centres undefined) | 12.33
COCCN(CCOC)c1nc2c(s1)c(C)nn2C | 0.9407
CCOC(=O)[C@]12CCCN(Cc3nccs3)C[C@H]1CN(C(C)C)C2.O=C(O)C(F)(F)F.O=C(O)C(F)(F)F | -10.51
Cc1ccc(NC2CCN(C(=O)c3ccsc3)CC2)nn1 | -4.871
CCOCC(=O)N1C[C@@H]2CC[C@H](C1)N(Cc1ccccn1)C2=O | 2.863
Cc1ccc(CNCCN2CCOCC2)o1 | 131.7
Cc1cc(C)cc(Nc2nc(C)cc(=O)n2CC(=O)NC(C)C)c1 | 102.2
COc1ccc(C)cc1CC(=O)Nc1cc(C)n[nH]1 | 4.97
Cc1nc(CSCCC(=O)NCc2ccc(N(C)C)cc2)cs1 | 100.6
CCN1C(=O)CO[C@@H]2CN(C(=O)C3CCOCC3)C[C@H]21 | 7.95
O=C1CC(CNc2cncc(Cl)n2)c2ccccc2N1 (centres undefined) | -4.513
CCc1cc(CN2CCC(CCC(=O)Nc3ccccc3Cl)CC2)on1 | 3.381
CC(C)Oc1ccc(Cl)c(C(=O)N2CCN(CCO)CC2)n1 | 76.59
CN(Cc1ccc(Cl)s1)C(=O)Cn1nc(-c2ccc(F)cc2)oc1=O | -64
Cc1noc(C)c1CC(=O)N1CCCC(c2noc(C(C)C)n2)C1 (centres undefined) | -25.9
O=C(c1coc2ccccc12)N1CCS(=O)(=O)CC1 | 0.973

SMILES | Percent Effect [%]
CNC(=O)c1cccc(CNC(C)c2cc(Cl)ccc2OC)c1 (centres undefined) | 8.961
CC(C)SCC(=O)NCc1cc2n(n1)CCCN(C1CCCCC1)C2 | 96.57
Cc1c(C2=NS(=O)(=O)N(C)C(C(=O)Nc3ccc(Br)cc3)=C2)cnn1C | 158.8
CC(C)N1CCC(NC(=O)NCCC(=O)NCc2ccccc2)C1 (centres undefined) | -0.958
COCC(=O)NC1CC2(CCN(CCO)CC2)c2ccccc21.O=C(O)C(F)(F)F (centres undefined) | 86.71
O=C(c1cc(C2CC2)[nH]n1)N1CCN(c2nccs2)CC1 | -6.646
CCc1nc(CCn2ccc3nc(OC)c(C#N)cc3c2=O)no1 | 0.8236
Cc1ccc(CN(C(=O)C(C)NC(N)=O)C2CC2)cc1C (centres undefined) | 10.7
Cc1nnc(Cn2cc(I)cc(C)c2=O)o1 | 62.5
CC(=O)NC1CCCN(Cc2ccc(-n3ccnc3)cc2)C1 (centres undefined) | 4.103
N#Cc1cn(CCCN2CCc3ccccc3C2)c(=O)[nH]c1=O | -8.057
CC(C)c1nc(/C=C/c2cnn(-c3ccccc3)c2)ncc1C(=O)O | -2.711
CCN(CC(=O)Nc1c(C)n[nH]c1C)CC(O)c1ccc(C)cc1 (centres undefined) | -7.699
O=C(Nc1ccc2c(c1)OCO2)N1CCN(CCn2ccnc2)CC1 | -13.91
Cc1noc([C@@H]2CC[C@@H]3[C@@H](CCN3S(=O)(=O)C3CC3)O2)n1 | -8.52
CNc1ncc(CN(C)c2nc(C3CCCC3)nc3c2cnn3C)cn1 | 113.7
COc1ncc(CN2CC[C@@](C)(O)[C@H](Oc3cccc(F)c3)C2)cn1 | 2.732
CN(Cc1ccco1)Cc1ccccc1CNC(=O)c1ccncc1 | 21.51
COc1cccc(CNC(C)c2ccc(-n3ccnc3)cc2)c1O (centres undefined) | 3.228
O=C1CSCN1Cc1nc(-c2ccc(N3CCCCC3)cc2)no1 | -5.803
CCOCCCC(=O)N1CCN(C(=O)Cc2cccc(OC)c2)CC1 | -5.603
CN(C)C(=O)COCc1cncc2c1CCN(C1CCOCC1)C2.O=C(O)C(F)(F)F.O=C(O)C(F)(F)F | 119.4

SMILES | Percent Effect [%]
COc1ccc(/C=C/CN2C[C@H]3CC[C@@H]2CN(S(=O)(=O)N(C)C)C3)cc1 | 13.82
O=C(NCC1Cn2nnc(-c3ccncc3)c2CO1)c1ccsc1.O=C(O)C(F)(F)F (centres undefined) | -1.201
N#Cc1cc(F)ccc1CN1CCCCC1Cn1cncn1 (centres undefined) | 7.796
O=C(NCCCn1cncn1)NCC(c1ccccc1)N1CCCC1 (centres undefined) | 9.834
CCOCC(=O)N1CCC2(CC1)COCCN2CCN(C)C.O=C(O)C(F)(F)F.O=C(O)C(F)(F)F | 122.8
O=C(c1cccc(F)c1)N1C[C@@H](CN2CCCCC2)[C@@H](CO)C1 | 0.9976
Cc1ccccc1C(C)(C)CNC(=O)CCSc1nnnn1C | -6.777
CC(C)(CNC(=O)c1ccc(Cl)o1)NC(=O)OC(C)(C)C | -6.326
COCCC1CN(c2nc(-c3ccccc3)nc3c2CCNC3)CCO1 (centres undefined) | -17.27
CO[C@H]1CO[C@@]2(CCCN(C(=O)C3CC=CC3)C2)C1 | 107.2
Cc1nsc(N2CCN(CC(=O)NCc3ccc(F)cc3)CC2)n1 | -5.243
NC(=O)N1CCCC(c2nc(-c3cccnn3)no2)C1 (centres undefined) | -17.63
CN(C)c1ncc(-c2cc(C(=O)O)n(CC3CC3)c2)cn1 | 1.495
CC(C)(C)c1nnc(CN2CCn3c(nnc3C3CC3)C2)o1 | -1.017
Cc1occc1CNC(=O)N(CCCO)C1CCc2ccccc21 (centres undefined) | -0.08809
COc1ccncc1NC(=O)c1[nH]nc(C(C)C)c1Br | -9.572
O=C(NS(=O)(=O)Cc1cc(-c2ccccc2)no1)C1CCOCC1 | -7.495
COc1ccc(S(=O)(=O)NCC(O)c2sccc2C)cc1C (centres undefined) | 4.303
CN(C)CCN1CCO[C@H]2CN(C(=O)C3CCOCC3)C[C@H]21 | -13.47
Cc1cc(N2CCCN(c3ccnc(C)c3)CC2)ccn1 | 10.82
O=C(O)C(F)(F)F.O=C(c1ccno1)N1CCO[C@@H]2CC(COCc3ccccn3)C[C@H]21 (some centres undefined) | 99.5
COc1nc(C)c(C(=O)N2CCC(C(O)Cc3ccccc3)CC2)s1 (centres undefined) | 114.7

SMILES | Percent Effect [%]
O=C(Cc1ccccc1)N1CCC2(CC(=O)N(c3ccsc3)C2)C1 (centres undefined) | 4.465
c1cc(C2CCN(c3cncnc3)CC2)ccn1 | 107.5
COCCNC(=O)[C@H]1CN(Cc2scnc2C)C[C@H]2OCC[C@@H]12.O=C(O)C(F)(F)F.O=C(O)C(F)(F)F | -9.051
N#CC1(NC(=O)COc2cc(Cl)cc(Cl)c2)CCOCC1 | -7.839
Cc1ccc(CNC2CCc3nc(C(C)C)nn3C2)o1 (centres undefined) | 110.7
CC1CN(C)CCN1C(=O)c1ccn(-c2ccc(F)cc2)n1 (centres undefined) | 101.7
O=C(O)C(F)(F)F.O=C(c1ccnnc1)N1C[C@H](Oc2ccccn2)[C@H]2OCCC[C@H]21 | 96.83
Cc1c(Cl)c(C(=O)N2C[C@@H](C(=O)O)[C@H](c3cccnc3)C2)nn1C | 7.348
COC(=O)N1CCN(C(=O)c2ccc(C)c(N3CCNC3=O)c2)CC1 | -15.45
O=S(=O)(Cc1ccccc1CN1CCOCC(O)C1)c1ccccc1 (centres undefined) | -4.778
CC(C)CN1CCc2[nH]cnc2C12CCN(C(=O)c1cncn1C)CC2 | -0.9954
CCc1cc(O)nc(C2CCCN2C(=O)c2cc(CC)on2)n1 (centres undefined) | 115.4
O=C(C1CC1)N1CCCN(c2ncnc3c2CCNCC3)CC1 | -5.367
COCCc1noc(CN2CCCC(Cn3cncn3)C2)n1 (centres undefined) | 89.51
COCCNc1ncc(-c2cc(C)no2)c(-c2ccco2)n1 | 96.17
CN(CC(F)(F)F)C(=O)CNC(=O)N1CCCC(C(F)(F)F)C1 (centres undefined) | 92.98
CC(=O)N(CCc1ccccc1)CC(=O)NC1(C#N)CC1 | -30.59
CN(CCn1cccn1)S(=O)(=O)N1CCCC1c1ccco1 (centres undefined) | -2.44
Cn1ccc(CN2CCC(Oc3ccccc3)CC2)cc1=O | 0.4399
Cc1cc(NC(=O)N2CCN(C)CC2C)n(C)n1 (centres undefined) | -19.14
CCn1cc(C(=O)NCC2(C(N)=O)CCOCC2)c2ccccc21 | -0.08495
Cc1cc(CS(=O)(=O)NC2CCCCC2)on1 | 4.481

SMILES | Percent Effect [%]
Cc1ccc(OCC(=O)N(C)Cc2cccc(F)c2)cn1 | 7.779
COCc1ccc(C(=O)N2CC[C@@](O)(COC)C(C)(C)C2)o1 | 3.183
Cc1cccc(CS(=O)(=O)CC(=O)N(C)Cc2ccccc2F)c1 | -4.083
Cc1nccn1C1CCCN(C(=O)c2ccc(N(C)C)nn2)C1 (centres undefined) | 121.5
COCCCN(C)[C@@H]1c2ccccc2C2(CCNCC2)[C@H]1O | 9.06
O=C(Nc1cccc(CN2CCOC2=O)c1)N1CCOCC1 | -4.373
O=C(c1cn(CC(=O)N2CCc3[nH]cnc3C2)c2ccccc12)C1CC1 | 1.32
C[C@@H]1CN(C(=O)c2nc3sccn3c2-c2ncc[nH]2)C[C@H](C)O1 | 88.09
Cc1cc(CN[C@@H](C)C(N)=O)c(C)s1 | 8.124
CCC(=O)N1CCC(NC2CCCC2)C1 (centres undefined) | -2.557
COc1ccc(-c2noc([C@@H](C)NC(=O)NC(C)(C)C)c2C(=O)O)cc1 | -18.05
O=C(N[C@H]1CCCC[C@@H]1O)c1cccc(-c2nc3ccccc3[nH]2)c1 | 102.7
CC(C)(C)n1ncc2c1NC(=O)CC2c1ccc(OCC(N)=O)cc1 (centres undefined) | -0.952
CCOc1ccccc1C(=O)Nn1c(C)cc(C)cc1=O | 121
CN(Cc1cc(Br)cn1C)C(=O)c1cccnc1 | -11.61
NC(=O)Cn1cc(NC(=O)NCC2CCN(c3ccccc3)C2)cn1 (centres undefined) | 6.849
CCn1cnnc1C1CCN(C(=O)CCCOc2ccccc2)CC1 | 6.265
CNS(=O)(=O)c1cccc(CNC(=O)c2c(C)oc(C)c2C)c1 | 20.61
CCN1CCN2CCCN(S(=O)(=O)c3cccc(F)c3)C2C1=O (centres undefined) | 4.508
CC(C)C(Sc1nncn1C1CC1)C(=O)NCc1cccnc1 (centres undefined) | 102
CCC(Nc1nnnn1-c1ccccc1)C(=O)Nc1nc(C)cs1 (centres undefined) | 23.33
